# High-throughput results deposited in PubChem by National Center for Advancing Translational Sciences (NCATS).
# D3 antag: qHTS of D3 Dopamine Receptor Antagonist: qHTS; D3R cells, DiscoveRx beta-arrestin luminescence, antagonist mode; active compounds read low; actives 2.5% (n = 360,000); D(3) dopamine receptor (Homo sapiens), P35462; AID 652054, 2013; max response, negative = inhibition, %; in the data active = max response below about -50%; inconclusive = no clear call, values can overlap the other calls; also: % is scaled to controls: 0 for no effect and ±100 for the full control effect
# Target sequence (P35462 whole entry, looked up): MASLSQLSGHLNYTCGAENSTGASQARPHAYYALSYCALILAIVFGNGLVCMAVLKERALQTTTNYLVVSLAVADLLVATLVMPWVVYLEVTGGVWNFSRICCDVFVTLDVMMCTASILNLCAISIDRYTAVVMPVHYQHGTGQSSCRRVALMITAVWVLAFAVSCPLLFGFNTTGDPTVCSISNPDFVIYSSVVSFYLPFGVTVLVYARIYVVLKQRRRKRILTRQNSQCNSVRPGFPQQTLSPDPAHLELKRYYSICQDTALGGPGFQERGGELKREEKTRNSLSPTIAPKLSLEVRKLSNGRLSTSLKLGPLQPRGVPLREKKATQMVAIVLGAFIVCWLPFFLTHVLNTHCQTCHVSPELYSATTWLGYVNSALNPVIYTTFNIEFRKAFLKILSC
#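 Cells expressing the human receptor were seeded at 1500 cells/well, incubated overnight at 37 degrees C in 5% CO2, then exposed to library compounds with dopamine controls for 90 minutes at 37 degrees C before luminescent detection.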
# D1 antag: Antagonist of Human D 1 Dopamine Receptor: qHTS. actives 3.2% (n = 360,000). AID 504652, 2011. HEK293 TREx D1 cells, calcium flux, dopamine EC80; active compounds read low. activity change, negative = inhibition, % at 10 µM; in the data active = activity change below about -30%; also: % is scaled to controls: 0 for no effect and ±100 for the full control effect
#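 After overnight tetracycline induction at 30 C, force-coupled D1 HEK293 cells took up a no-wash calcium dye at room temperature. Compounds were added and monitored 180 s, and the response to EC80 dopamine was then recorded.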
# D1 PAM: Potentiators of Human D1 Dopamine Receptor: qHTS | D(1A) dopamine receptor (Homo sapiens), P21728 | HEK293 TREx D1 cells, calcium flux, dopamine EC20 potentiation | potentiation, % at 10 µM | actives 0.036% (n = 360,000); in the data active = potentiation above about 30%; also: 0% is about no effect
# DRD3 agonist: qHTS of D3 Dopamine Receptor Agonist: qHTS; AID 652048, 2013; max activation, %; actives 0.58% (n = 410,000); D(3) dopamine receptor (Homo sapiens), P35462; D3R DiscoveRx beta-arrestin cells, luminescence, 90 min; in the data active = max activation above about 30%; also: 0% is about no effect
#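 Agonist mode: compounds and dopamine controls were applied to plated cells for 90 min at 37 degrees C after an overnight attachment at 1500 cells/well. Luminescent read-out followed 30 - 60 minutes at room temperature with DiscoveRx detection reagent.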
# D1 agonist: Allosteric Agonists of the Human D1 Dopamine Receptor: qHTS | AID 504660, 2011 | activation, % at 2 µM | actives 1% (n = 360,000) | D(1A) dopamine receptor (Homo sapiens), P21728 | HEK293 T-REx D1 cells, calcium flux, agonist mode; in the data active = activation above about 30%; also: 0% is about no effect
#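 Agonism was scored from calcium flux recorded over 180 s (1 read/s) after pintool compound addition, following a 10-cycle baseline. Cells were inducible force-coupled HEK293 TREx D1, plated overnight at 30 C and loaded with no-wash calcium dye.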
# * hit, by the source's call; ? = inconclusive; / = no result shown. Compounds with a hit are over-represented: about 6.1% of the library has one in this group of screens.
SMILES,D3 antag,D1 antag,D1 PAM,DRD3 agonist,D1 agonist
CCOc1ccc(N2CC(O)(c3ccc(F)cc3)[N+]3=C2CCCC3)cc1 (centres undefined),-7.1,-44.2*,-4.4,-12.6,3.6
Nc1c(SCCC(=O)O)ccc2c1C(=O)c1ccccc1C2=O,-56.2*,0.5,0.0,-8.3,9.8
COc1ccccc1OCc1n[nH]c(=S)n1Cc1ccccc1,-12.7,-10.6,-2.4,0.1,0.1
CC(C)C/C=C1\CCc2c([nH]c3ccccc23)C1=O,?,16.4,0.3,-4.6,2.8
CC(C)C[C@H]1COCCS(=O)(=O)N1Cc1ccccc1F,-4.5,/,/,41.8*,/
O=C(CSc1nnc2sc3ccccc3n12)N1CCN(c2ccccc2)CC1,8.0,-59.1*,-5.2,-3.0,-2.5
CCOC(=O)c1c(-c2ccc(OC)cc2)csc1/N=C/C1C(=O)CCCC1=O,-4.0,-46.7*,-8.1,-7.1,29.0
OC1(c2ccc(F)cc2)CCN(Cc2nnnn2Cc2cccs2)CC1,-85.8*,-10.3,-5.4,-3.6,1.5
O=C(Nc1ccccc1Cl)c1cc2c(-c3ccccc3)nn(-c3ccccc3)c2s1,/,6.6,-4.8,4.8,3.2
Cc1nc(CN(C)C(=O)c2cc(COc3ccc4ncccc4c3)on2)cs1,34.5,-37.3*,-2.0,5.3,15.9
COC(=O)c1ccc2nc(-c3ccc(C)cc3)c(CC3CCCCC3)n2c1,-13.4,/,/,3.9,/
Cc1ccc(CN2C(=O)C(C)Nc3ncnc(N4CCN(c5ccccn5)CC4)c32)cc1 (centres undefined),-131.8*,-10.5,-0.7,-53.9,-1.0
Cc1ccccc1C(=O)N1CCCC(N2CCN(Cc3ccc4c(c3)OCO4)CC2)C1 (centres undefined),-28.7,-51.5*,-8.7,-12.9,2.1
CCN1CCc2c(sc(NC(=O)c3ccc(C(=O)c4ccccc4)cc3)c2C(N)=O)C1,-23.8,-14.4,-2.3,-5.3,15.9
COc1ccc(C(=O)NCC(=O)N/N=C/c2cn[nH]c2-c2ccccc2)cc1,2.8,-2.3,7.2,4.8,-0.9
Cc1ccc(Sc2ccc(CO)cc2[N+](=O)[O-])cc1,?,-26.6,-6.5,-8.0,1.5
CCOC(=O)c1ccc(NC(=O)N2CCc3ccccc3C2)cc1,-22.4,-38.7*,-1.9,-8.6,12.7
O=C(Nc1nc2ccc(F)cc2s1)c1ccccn1,-73.1*,9.8,-4.3,-24.9,5.3
CN(CC1CCOCC1)C(=O)CC1C(=O)NCCN1Cc1cccc(C(F)(F)F)c1 (centres undefined),6.8,-76.7*,6.0,-9.3,1.8
CC(C)(C)c1ccc(C(=O)CC(Sc2ccc(Cl)cc2)C(=O)O)cc1 (centres undefined),-64.0*,4.1,-0.5,-16.6,-0.1
Cc1cc2oc(C(=O)Nc3c(C(=O)Nc4ccccc4)oc4ccccc34)cc(=O)c2cc1C,/,-42.9*,-0.6,-6.2,2.7
Oc1ccc(C[C@@H]2CNCCN2CCc2cc(C(F)(F)F)cc(C(F)(F)F)c2)cc1,-5.5,12.9,-1.8,-25.5,40.3*
CCOc1ccc(CCNC(=O)CCc2c(C)nc3cc(-c4ccccc4OC)nn3c2C)cc1,/,-4.3,-2.1,21.8,3.3
CCc1cccc(NC(=O)CCc2c(C)nc3c(c2C)c(=O)n(C)c(=O)n3C)c1,/,4.1,-3.1,-3.5,2.2
CCCCc1nc2cc(C(=O)N3CCCCC3COC)ccc2o1 (centres undefined),16.0,-30.8*,-7.1,1.8,1.0
SMILES,D3 antag,D1 antag,D1 PAM,DRD3 agonist,D1 agonist
COc1cc(OC)c(OC)cc1CN1CCCC(C(=O)c2ccccc2SC)C1 (centres undefined),-60.5*,-1.5,-5.2,-7.0,3.0
CSc1cc(-c2ccc(Cl)cc2)c(C(=O)N2CCCC2)s1,10.9,-0.5,-6.1,3.5,0.7
C/C=C(\C)C(=O)NCCN1C2=NC[C@H](C)N2C[C@@H]1Cc1ccc(OC)cc1,8.8,8.5,-3.1,-7.9,0.1
Cc1noc(/C=C/c2ccco2)c1S(=O)(=O)N1CCC(C(=O)Nc2ccc(F)c(Cl)c2)CC1,/,-47.9*,4.3,2.0,9.9
NCCCCCc1cn([C@@H](CO)C(=O)NCCCCCCCCCCC(=O)N2CCNCC2)nn1,25.9,-31.6*,-4.4,2.3,3.2
CC[C@H]1OC(=O)[C@H](C)[C@@H](O[C@H]2C[C@@](C)(OC)[C@@H](O)[C@H](C)O2)[C@H](C)[C@@H](O[C@@H]2O[C@H](C)C[C@H](N(C)C)[C@H]2O)[C@](C)(O)C[C@@H](C)[C@@H]2N[C@@H](COCCOC)O[C@@H]([C@H]2C)[C@]1(C)O,/,/,/,-8.0,/
CN1CCN(C2=C(Cl)C(=O)N(Cc3ccccc3)C2=O)CC1,-12.9,-14.4,-7.1,-10.8,7.6
COc1ccccc1NCc1ccc([N+](=O)[O-])s1,-26.8,2.7,3.5,-7.1,-0.1
CCc1nn(CC(=O)N2CCN(c3cccc(C(F)(F)F)c3)CC2)c(=O)c2cccn12,/,-41.0*,-4.5,-6.8,23.8
CC(C)c1ccc(NC(=O)CCNS(=O)(=O)c2ccc3c(c2)CCCC(=O)N3)cc1,/,0.6,4.8,-16.0,1.8
CCOc1ccccc1NC(=O)CSc1ncc(S(=O)(=O)c2ccc(C)c(C)c2)c(N)n1,/,-8.0,0.1,4.1,12.7
Cn1nnnc1SCCCNCc1cccc(OCc2ccc(F)cc2)c1,/,-31.1*,4.6,-26.7,149.8*
CN(C)CCCN1c2ccccc2CCc2ccc(Cl)cc21,-103.5*,-96.3*,-3.1,-87.0,35.8*
O=C(c1noc2c1CCCC2)N1CCCC(N2CCN(c3ccccc3F)CC2)C1 (centres undefined),-22.7,12.1,2.1,-1.3,-0.3
CCOC(=O)C(=CNc1ccc(C#N)cc1)C(=O)OCC,8.2,-13.5,6.7,5.4,-1.0
Cc1ccc(/C=N/NC(=O)c2nnn(-c3nonc3N)c2-c2ccccc2)o1,-15.7,-14.6,-4.2,4.0,34.4*
CCOc1ccc(NC(=O)N2CC=C(c3c[nH]c4ccccc34)CC2)cc1,/,-35.1*,-2.6,-25.5,5.6
C=C1C(=O)[C@@]23[C@H](O)C[C@@H]4C(C)(C)CC[C@H](O)[C@]4(C)[C@@H]2C[C@H](O)[C@@H]1[C@H]3O,0.0,-9.3,1.6,-17.5,0.0
COc1cc([N+](=O)[O-])ccc1NC(=O)COC(=O)c1c[nH]c(=O)[nH]c1=O,6.2,/,/,-0.5,/
CCN1CCCC1CNC(=O)c1ccc(Sc2ccccc2Cl)c([N+](=O)[O-])c1 (centres undefined),-75.0*,1.9,-14.2,-14.6,14.3
COc1ccc(/C=N/NC(=O)CC#N)cc1Oc1nc(Cl)ncc1F,-8.1,-7.9,-4.0,-3.4,10.0
O=C1CSc2ccc(C(=O)NCCc3ccc(Cl)cc3Cl)cc2N1,23.1,/,/,-1.1,/
Cc1cc(N/N=C/c2ccccc2O)nc(-c2ccccc2O)n1,-131.4*,-12.5,-5.7,-1.5,0.3
Cn1c(N)c(C(=O)COC(=O)c2cc(C(F)(F)F)nc3ccccc23)c(=O)n(C)c1=O,/,13.2,-4.4,/,0.6
C=CCC1Cc2c(cccc2[N+](=O)[O-])C(CC=C)N1 (centres undefined),7.8,0.2,-5.4,41.4*,9.6
CC(OCCN1CCCC1)(c1ccc(F)cc1)c1ccc(F)cc1,-75.9*,-23.7,-8.7,-48.4,16.1
CCOC(=O)c1ccccc1NC(=O)N(C)CCc1c(C)nn(CC)c1C,/,-4.1,-0.1,2.4,-1.7
Cc1c(C(=O)NCc2ccc(OC(C)C)cc2)sc2ncnc(N(C)C3CCCCC3)c12,/,-10.2,-2.6,-10.2,5.9
